{"source": "PubChem BioAssay AID2778", "about": "(National Center for Advancing Translational Sciences (NCATS), 2010)", "note": "Results filed as inconclusive are left out. A call without a number means that no potency is given here. Calls of active or inactive are those of the source. Calls come from the whole dose curve; as a rule, active = well fitted inhibition curve with a large enough effect; inconclusive = small, poorly fitted or top-dose-only effect, or effect the other way; inactive = flat fitted curve, though single readings scatter. Positions of bridges follow the written chain, without caps; N, C: chain ends. Non-standard residues stand in square brackets, D forms with d. Residues, ends and D or L forms follow the SMILES beside them. ξ: configuration not given here. *: point of attachment. ξDab(CH2SO3H) = NC(CCNCS(=O)(=O)O)C(=O)O; Heptanoyl(6-Me) = CC(C)CCCCC(=O)*; Dab = NCC[CH](N)C(=O)O"}
{"target": "Menin (Homo sapiens) (UniProt O00255)", "sequence (O00255 whole entry, looked up)": "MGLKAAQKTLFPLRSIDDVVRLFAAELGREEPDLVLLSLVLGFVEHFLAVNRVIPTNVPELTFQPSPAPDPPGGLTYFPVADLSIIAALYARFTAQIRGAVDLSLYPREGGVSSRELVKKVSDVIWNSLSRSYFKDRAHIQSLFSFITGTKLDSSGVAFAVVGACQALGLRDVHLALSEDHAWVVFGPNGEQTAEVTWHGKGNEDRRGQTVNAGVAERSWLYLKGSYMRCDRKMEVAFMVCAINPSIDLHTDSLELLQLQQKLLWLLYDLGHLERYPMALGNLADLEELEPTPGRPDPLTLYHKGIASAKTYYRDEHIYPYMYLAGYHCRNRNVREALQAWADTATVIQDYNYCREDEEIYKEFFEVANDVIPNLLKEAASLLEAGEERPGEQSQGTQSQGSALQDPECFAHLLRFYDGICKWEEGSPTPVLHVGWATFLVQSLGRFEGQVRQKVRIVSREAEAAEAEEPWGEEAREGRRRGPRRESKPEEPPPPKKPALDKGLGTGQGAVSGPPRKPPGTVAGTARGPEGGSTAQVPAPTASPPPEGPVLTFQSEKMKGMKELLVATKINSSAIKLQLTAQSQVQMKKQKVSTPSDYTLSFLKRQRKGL", "experiment": "Confirmation of Inhibitors Targeting the Menin-MLL Interaction in MLL Related Leukemias: Confirmation in an HTRF (commercial TR-FRET) Assay using His-tagged menin and biotin-labeled MLL peptide; note: potency is the fitted concentration of half-maximal effect", "conditions": "His-menin / biotin-MLL peptide binding; series mostly up to 126 µM", "method_in_brief": "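Compounds were incubated 1 hr at ambient with a preformed His6-menin (200 nM)/biotinylated MLL-w.t. peptide (80 nM) complex in Tris pH 7.5 buffer; anti-His Eu-cryptate (3.5 nM) and SA-XL665 (10 nM) added, TR-FRET read after 1h.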"}
{"smiles": "O=C(Cn1c(=O)c2c3c(sc2n(Cc2ccccc2)c1=O)CCCC3)NCCO", "Potency": "inactive"}
{"smiles": "CCNc1ccccc1CP(=O)(c1ccccc1)c1ccccc1O", "note": "(centres undefined)", "Potency": "89.1 µM (active)"}
{"smiles": "CCN1C(=O)c2ccccc2S(=O)(=O)c2ccc(C(=O)NCCCN(CC(C)C)CC(C)C)cc21", "Potency": "inactive"}
{"smiles": "COc1ccc(OC)c(C(c2c(C)[nH][nH]c2=O)c2c(C)[nH][nH]c2=O)c1", "Potency": "inactive"}
{"smiles": "NS(=O)(=O)c1ccc(NC(=O)c2ccc(-c3ccccc3)cc2)cc1", "Potency": "63.1 µM (active)"}
{"smiles": "Nc1cccc2c1C(=O)N(C(=O)c1ccco1)C2=O", "Potency": "inactive"}
{"smiles": "O=S(=O)(c1ccc(-c2csc(Nc3ccc(Br)cc3)n2)cc1)N1CCCC1", "Potency": "inactive"}
{"smiles": "O=C(CC(Sc1ccc(Br)cc1)C(=O)O)c1ccc(F)cc1", "note": "(centres undefined)", "Potency": "inactive"}
{"smiles": "CCC(C)C1NC(=O)C(CCNCS(=O)(=O)O)NC(=O)C(NC(=O)C(CCNCS(=O)(=O)O)NC(=O)C(NC(=O)C(CCNCS(=O)(=O)O)NC(=O)CCCCC(C)C)C(C)O)CCNC(=O)C(C(C)O)NC(=O)C(CCNCS(=O)(=O)O)NC(=O)C(CCNCS(=O)(=O)O)NC(=O)C(C(C)CC)NC1=O", "note": "(centres undefined) ({Heptanoyl(6-Me)}-[ξDab(CH2SO3H)]T[ξDab(CH2SO3H)][Dab][ξDab(CH2SO3H)]II[ξDab(CH2SO3H)][ξDab(CH2SO3H)]T; lactam 4-C; configuration not given here)", "Potency": "inactive"}
{"smiles": "Clc1ccc(-c2nnc(-c3ccccc3)nc2-c2c[nH]c3ccccc23)cc1", "Potency": "inactive"}
{"smiles": "CC(=O)N1CCCc2cc(S(=O)(=O)N3CCCC(C(=O)N4CCN(c5ccccc5)CC4)C3)ccc21", "note": "(centres undefined)", "Potency": "inactive"}
{"smiles": "COc1cc(OC)c2ccc(=O)oc2c1C(CCN1CCOCC1)c1ccc(N(C)C)cc1", "note": "(centres undefined)", "Potency": "inactive"}
{"smiles": "CCOC(=O)Cn1cnc2scc(-c3ccc(C)c(C)c3)c2c1=O", "Potency": "inactive"}
{"smiles": "O=C(CSc1ccc(Cl)cc1)Nc1ccc(NC(=O)c2ccco2)cc1", "Potency": "inactive"}
{"smiles": "Cc1cc2ccccc2nc1SCC(=O)Nc1nc(-c2ccccc2)cs1", "Potency": "inactive"}
{"smiles": "CNC[C@H](CC1CCCCC1)NC[C@H](Cc1ccccc1)NCCC12CC3CC(CC(C3)C1)C2", "Potency": "251 µM (active)"}
{"smiles": "CN(CCOc1ccc(Cl)cc1)CC(O)c1ccccc1", "note": "(centres undefined)", "Potency": "inactive"}
{"smiles": "CCOC(=O)N1CCN(CC(=O)N2c3ccccc3Sc3ccccc32)CC1", "Potency": "inactive"}
{"smiles": "O=C(O)CSc1cc(NS(=O)(=O)c2ccc(Br)cc2)c2ccccc2c1O", "Potency": "89.1 µM (active)"}
{"smiles": "CCN1CCN(CC(=O)Nc2ccc(C(C)=O)cc2)CC1", "Potency": "inactive"}
{"smiles": "CCCn1c(C2CCCN2c2nc(C)cs2)nc2cc(Cl)c(Cl)cc21", "note": "(centres undefined)", "Potency": "inactive"}
{"smiles": "CC(c1ccccc1)c1nnc(NC(=O)Nc2ccccc2F)s1", "note": "(centres undefined)", "Potency": "inactive"}
{"smiles": "Cc1ccc(C2=NN(C(=O)c3ccccc3F)C(c3ccccc3F)C2)cc1", "note": "(centres undefined)", "Potency": "inactive"}
{"smiles": "COc1ccc(-c2csc(NC(=S)NC(=O)/C=C/c3ccc(C(C)C)cc3)n2)cc1OC", "Potency": "inactive"}
{"smiles": "N#CC1=C(N)OC2=C(C(=O)CC(c3ccco3)C2)C1c1ccc(OCc2c(F)cccc2Cl)cc1", "note": "(centres undefined)", "Potency": "inactive"}
{"smiles": "Cc1ccc(C#CC(C)(O)C(C)(C)C)cn1", "note": "(centres undefined)", "Potency": "inactive"}
{"smiles": "O=C(O)c1ccccc1NS(=O)(=O)c1cccc(-n2sc3ccccc3c2=O)c1", "Potency": "inactive"}
{"smiles": "COc1ccccc1/C=C/C(=O)NC(=S)Nc1ccc(S(=O)(=O)N(C)c2ccccc2)cc1", "Potency": "inactive"}
{"smiles": "Cc1ccccc1CN1CCN(C(C)C(=O)NCc2ccccc2)CC1", "note": "(centres undefined)", "Potency": "inactive"}
{"smiles": "Fc1ccccc1C1c2cccn2CCN1C(=S)Nc1ccc(Br)cc1", "note": "(centres undefined)", "Potency": "inactive"}
{"smiles": "Oc1ccc2ccccc2c1N=Nc1nccs1", "Potency": "inactive"}
{"smiles": "CCN(CCn1cccn1)Cc1ccccc1OCC(O)CN1CCc2ccccc2C1", "note": "(centres undefined)", "Potency": "inactive"}
{"smiles": "CCOc1ccc(NC(=O)c2cccc(OC(=S)N3CCC(C)CC3)c2)cc1", "Potency": "inactive"}
{"smiles": "O=C(c1cc2c(=O)n3ccccc3nc2s1)N1CCOCC1", "Potency": "inactive"}
